From PubChem BioAssay (NCATS) come the findings set out here.

The target in experiment [1] is Arylsulfatase A (Homo sapiens) (UniProt P15289). Kind of experiment: qHTS screen for enhancers of Arylsulfatase A (ASA1): LOPAC Validation Assay (AID 720538). Also: potency is read from the fitted curve at half-maximal effect. In short, it runs like this:
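First, ASA-I179S fibroblasts from an MLD patient adhered for 6 hrs. Next, compounds were added for 48h. Then pNCS substrate (0.5mM final) with lysis buffer reacted 14h at room temperature before NaOH stop and fluorescence measurement.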

The nature of experiment [2]: qHTS for compounds that reverse cellular toxicity of Amyloid beta (A-beta) peptide in yeast: LOPAC Validation Assay (AID 720559).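 Also: plate controls were DMSO for no effect and equimolar ferric chloride plus clioquinol rescue for full effect.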 The procedure, abridged:
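Activity is expressed relative to DMSO and an equimolar ferric chloride/clioquinol mix. Compounds were pinned into medium with A-beta-expressing yeast, grown 48 hr at 30 C, then read by absorbance at 600 nm.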
(In general: qHTS replaces the single test concentration by a dilution series.)

The nature of experiment [3]: qHTS for Activators of Parkin Expression: LOPAC Validation Assay (FLuc Reporter) (AID 720573;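 also: 0% = DMSO and 100% = positive control compounds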). In short, it runs like this:
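A neuronal cell line harbouring FLuc and NLuc reporters behind the Parkin promoter was exposed to compounds for 24 h. Firefly luciferase signal, measured after 10 min with detection reagent, was scaled to DMSO and positive-control wells.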

For experiment [4], the target named is T1, Hexokinase-4 (Homo sapiens) + Glucokinase regulatory protein (Homo sapiens) (UniProt P35557+Q14397). Kind of experiment: qHTS assay for inhibitors of recombinant human GCK-GKRP interaction: Diaphorase-coupled assay (AID 743205). In short, it runs like this: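 Inhibitors of the GCK–GKRP complex relieve GKRP suppression of GCK, detected through a G6PDH–diaphorase cascade reducing resazurin. Human GST-GCK and FLAG-GKRP are used at 10 nM with 5 mM glucose and 0.4 mM ATP.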

In experiment [5] the target is T1, Hexokinase-4 (Homo sapiens) + Glucokinase regulatory protein (Homo sapiens). Kind of experiment: qHTS assay for inhibitors of recombinant human GCK-GKRP interaction: ADP-Glo assay (AID 743206).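 Also: plate controls were DMSO plus enzyme for no effect and no enzyme for full effect.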 The procedure, abridged: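 GST-GCK and FLAG-GKRP (15 nM each in the dispensed mix, with 2 uM S6P) react with 0.4 mM ATP and 5 mM glucose (final) in Hepes pH 7.6 for 60 min at room temperature. ADP is measured by ADP-Glo luminescence.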

Experiment [6] shares this target. Kind of experiment: qHTS assay for inhibitors of recombinant human GCK-GKRP interaction: HTRF assay (AID 743207). Also: potency is read from the fitted curve at half-maximal effect. The procedure, abridged:
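Steps: dispense GCK–GKRP complex (5 nM each, GST- and FLAG-tagged) with 2 uM S6P; pin in compounds; add XL665/Eu-cryptate-labelled antibodies; incubate 60 min at room temperature; read time-resolved FRET at 665 and 615 nm.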

Experiment [7] is described as follows: qHTS Assay for Identifying Gametocytocidal Compounds (AID 743244). Also: potency is read from the fitted curve at half-maximal effect.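 As to max response: % is scaled to controls: 0 for no effect and ±100 for the full control effect; actives lower the fluorescent signal which means gametocytes are killed.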 Conditions: P. falciparum 3D7 stage III-V gametocytes, alamarBlue, 72 h; max response: hits give low values. The procedure, abridged:
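Viability read-out was resazurin reduction (alamarBlue, 24 h) measured at Ex 525/Em 598 nm. Beforehand, late-stage (III-V) 3D7 P. falciparum gametocytes at 20,000 cells/well were incubated with compound 72 h at 37C under 5% CO2.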

Experiment [8] is described as follows: qHTS for Activators of Parkin Expression: LOPAC Validation Assay (NLuc Reporter) (AID 720572;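 also: 0% = DMSO and 100% = positive control compound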). The procedure, abridged: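 Neuronal cells with a Parkin promoter-driven FLuc/NLuc coincidence reporter were treated 24 h at 37 C in 7-point dose response (LOPAC). NLuc luminescence read after FLuc; signals normalized to DMSO and positive control (100%).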

Where “and” joins values, the source holds several entries; their conditions need not be identical. Equal entries are not always repeated. A number with no mark means an inactive call. Results filed as inconclusive are left out. Calls of active or inactive are those of the source. Calls follow the shape of the dose curve; as a rule, active = well fitted curve in the direction sought with a large enough effect; inconclusive = small, poorly fitted or top-dose-only effect, or another doubt; inactive = no such curve, though single readings can be large; an effect the other way counts as inactive or inconclusive.

Sequence of Arylsulfatase A (Homo sapiens) (P15289 whole entry, looked up): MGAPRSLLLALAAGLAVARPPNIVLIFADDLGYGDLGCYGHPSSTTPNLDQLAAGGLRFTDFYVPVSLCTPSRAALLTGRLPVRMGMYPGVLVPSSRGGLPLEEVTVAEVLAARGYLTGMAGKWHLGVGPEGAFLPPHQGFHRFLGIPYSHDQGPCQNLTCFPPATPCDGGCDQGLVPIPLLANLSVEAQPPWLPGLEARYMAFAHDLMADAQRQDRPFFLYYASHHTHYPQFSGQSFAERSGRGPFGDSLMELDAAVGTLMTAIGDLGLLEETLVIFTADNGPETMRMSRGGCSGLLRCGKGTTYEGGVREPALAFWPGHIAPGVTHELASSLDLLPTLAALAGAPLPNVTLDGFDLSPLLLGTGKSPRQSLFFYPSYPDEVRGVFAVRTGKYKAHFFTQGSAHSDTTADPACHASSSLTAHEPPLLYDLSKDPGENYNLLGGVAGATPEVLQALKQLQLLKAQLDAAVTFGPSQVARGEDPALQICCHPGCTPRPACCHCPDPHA
T1 sequence (P35557 whole entry, looked up): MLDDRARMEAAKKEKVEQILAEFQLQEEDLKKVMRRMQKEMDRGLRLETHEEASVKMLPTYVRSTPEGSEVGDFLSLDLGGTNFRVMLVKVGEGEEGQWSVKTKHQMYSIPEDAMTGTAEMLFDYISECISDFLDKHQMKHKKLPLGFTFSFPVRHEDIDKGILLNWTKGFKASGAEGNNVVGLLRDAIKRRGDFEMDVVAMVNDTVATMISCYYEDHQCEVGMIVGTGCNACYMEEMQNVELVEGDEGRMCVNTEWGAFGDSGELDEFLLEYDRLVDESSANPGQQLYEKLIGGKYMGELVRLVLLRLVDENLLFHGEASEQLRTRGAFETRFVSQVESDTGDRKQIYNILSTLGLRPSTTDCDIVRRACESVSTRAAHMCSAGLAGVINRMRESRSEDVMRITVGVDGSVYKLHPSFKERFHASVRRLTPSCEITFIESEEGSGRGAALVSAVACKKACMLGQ
T1 sequence (Q14397 whole entry, looked up): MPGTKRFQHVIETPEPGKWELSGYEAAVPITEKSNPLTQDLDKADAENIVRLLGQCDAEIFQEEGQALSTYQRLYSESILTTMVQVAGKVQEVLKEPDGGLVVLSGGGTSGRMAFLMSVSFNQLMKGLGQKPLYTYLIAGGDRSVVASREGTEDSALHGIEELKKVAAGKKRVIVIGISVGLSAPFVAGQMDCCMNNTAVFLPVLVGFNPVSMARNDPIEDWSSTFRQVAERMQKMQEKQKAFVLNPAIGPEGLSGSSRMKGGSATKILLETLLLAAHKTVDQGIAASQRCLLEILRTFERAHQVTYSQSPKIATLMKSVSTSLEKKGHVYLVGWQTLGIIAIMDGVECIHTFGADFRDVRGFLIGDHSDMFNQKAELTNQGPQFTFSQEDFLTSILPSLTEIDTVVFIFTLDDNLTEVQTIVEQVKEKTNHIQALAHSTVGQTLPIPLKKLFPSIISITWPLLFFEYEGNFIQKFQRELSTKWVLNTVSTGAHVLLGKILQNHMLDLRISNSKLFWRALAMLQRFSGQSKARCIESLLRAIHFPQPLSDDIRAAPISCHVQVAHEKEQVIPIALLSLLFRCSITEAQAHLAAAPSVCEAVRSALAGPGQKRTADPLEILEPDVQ

Regarding `COC(=O)[C@@H](N)Cc1ccc(O)c(O)c1`, the Potency in experiment [1] was 33.8 µM (active). The outcome in experiment [2], in experiment [3], in experiment [4] and in experiment [5] was inactive. Further, the Potency result in experiment [6] was “inactive”. The max response in experiment [7] is 43.3%.

Consider `CO[C@@]1(NC(=O)CSCC#N)C(=O)N2C(C(=O)O)=C(CSc3nnnn3C)CS[C@@H]21`, for which the Potency result in experiment [1] and in experiment [6] was “inactive” in each case. Also, the compound was classed as inactive in experiment [2], in experiment [3], in experiment [4] and in experiment [5]. Moreover, the max response in experiment [7] was 0.458% and 21.8%.

As to `CCN(CC)CCOCCOC(=O)C1(c2ccccc2)CCCC1`, the Potency result in experiment [1] and in experiment [6] was “inactive” in each case. In addition, the result in experiment [4] and in experiment [5] was inactive.

Consider `OC(CCN1CCCCC1)(c1ccccc1)C1CCCCC1` (centres undefined), for which the Potency entry in experiment [1] and in experiment [6] was “inactive” each time. The compound was classed as inactive in experiment [2], in experiment [3], in experiment [4] and in experiment [5]. For the same compound, the max response in experiment [7] was -12% and 9.84%.

Turning to `COCCc1ccc(OCC(O)CNC(C)C)cc1` (centres undefined), the Potency result in experiment [1] and in experiment [6] was “inactive” each time. For the same compound, the outcome in experiment [4] and in experiment [5] was inactive. In addition, the max response in experiment [7] is -3.26% and -1.45% and -10.9%.

`CCCCCCCC/C=C\CCCCCCCC(=O)NCc1ccc(O)c(OC)c1`: the Potency result in experiment [1] and in experiment [6] was “inactive” throughout. In addition, the compound was classed as inactive in experiment [2], in experiment [3], in experiment [4] and in experiment [5]. In addition, in experiment [7], the max response was 0.654% and 9.43%.

On to `Cc1ccc(=O)n(-c2ccccc2)c1`, for which the Potency result in experiment [1] and in experiment [6] was “inactive” in each case. Further, the result in experiment [2], in experiment [3], in experiment [4] and in experiment [5] was inactive.

With `Cc1cccc(C)c1NC(=O)C(C)N` (centres undefined), the Potency result in experiment [1] and in experiment [6] was “inactive” in each case. Moreover, the outcome in experiment [4] and in experiment [5] was inactive.

As for `CN1C(=O)CC[C@H]1c1cccnc1`, the Potency result in experiment [1] and in experiment [6] was “inactive” in each case. The compound was classed as inactive in experiment [2], in experiment [3], in experiment [4] and in experiment [5]. Moreover, in experiment [7], the max response is 3.71% and 23.6%.

In the case of `CN(C)C(=O)Oc1ccc[n+](C)c1`, the Potency entry in experiment [1] and in experiment [6] was “inactive” throughout. The outcome in experiment [4] and in experiment [5] was inactive. For the same compound, the max response in experiment [7] was -5.59% and 6.64%.

With `CCN1CCC[C@H]1CNC(=O)c1c(O)c(Cl)cc(Cl)c1OC`, the result in experiment [2], in experiment [3], in experiment [4] and in experiment [5] was inactive. Also, the Potency entry in experiment [8] and in experiment [6] was “inactive” throughout. The max response in experiment [7] was 5.28% and 32.3%.

Turning to `C=CCc1ccccc1OCC(O)CNC(C)C` (centres undefined), the outcome in experiment [2], in experiment [4] and in experiment [5] was inactive. The Potency result in experiment [6] is “inactive”. In addition, the max response in experiment [7] is 17.2%.

In the case of `OCCN1CCN(CC/C=C2/c3ccccc3Sc3ccc(C(F)(F)F)cc32)CC1`, the compound was classed as inactive in experiment [2], in experiment [3], in experiment [4] and in experiment [5]. For the same compound, the Potency entry in experiment [8] and in experiment [6] was “inactive” each time.

For `CC(=O)OCC1=C(C(=O)O)N2C(=O)[C@@H](NC(=O)Cc3cccs3)[C@H]2SC1`, the compound was called inactive in experiment [2], in experiment [3], in experiment [4] and in experiment [5]. Also, the Potency entry in experiment [8] and in experiment [6] was “inactive” throughout.

Regarding `CN(C)[C@@H]1C(=O)C(C(N)=O)=C(O)[C@@]2(O)C(=O)C3=C(O)c4c(O)ccc(Cl)c4[C@@H](O)[C@H]3C[C@@H]12`, the call in experiment [2], in experiment [3], in experiment [4] and in experiment [5] was inactive. Besides, the Potency result in experiment [8] was “inactive”. For the same compound, the Potency in experiment [6] was 12.6 µM (active). Further, the max response in experiment [7] was -7.62% and 22.4%.

Turning to `CN(C)CC[C@@H](c1ccc(Br)cc1)c1ccccn1`, the outcome in experiment [4] and in experiment [5] was inactive. In addition, the Potency entry in experiment [6] was “inactive”. Also, in experiment [7], the max response is -2.43% and 14.2%.

On to `O=C(O)CN(CCN(CC(=O)O)CC(=O)O)CCN(CC(=O)O)CC(=O)O`, for which the compound was called inactive in experiment [2], in experiment [3], in experiment [4] and in experiment [5]. For the same compound, the Potency result in experiment [8] and in experiment [6] was “inactive” throughout. Also, the max response in experiment [7] is 13% and 27.1%.

For the compound `COC(=O)C1=C(C)NC(C)=C(C(=O)OC(C)(C)CN(C)CCC(c2ccccc2)c2ccccc2)C1c1cccc([N+](=O)[O-])c1` (centres undefined), the compound was classed as inactive in experiment [2], in experiment [4] and in experiment [5]. Also, the Potency entry in experiment [8] and in experiment [6] was “inactive” throughout. In experiment [7], the max response was 7.33% and 12.6%.

For the compound `c1cc(CN2CCCCC2)cc(OCCCNc2nc3ccccc3s2)c1`, the result in experiment [2], in experiment [3], in experiment [4] and in experiment [5] was inactive. In addition, the Potency entry in experiment [8] and in experiment [6] was “inactive” each time. In addition, the max response in experiment [7] is -9.42%.

In the case of `NCCCNCCSP(=O)(O)O`, the result in experiment [2], in experiment [3], in experiment [4] and in experiment [5] was inactive. Further, the Potency entry in experiment [8] and in experiment [6] was “inactive” throughout. Besides, the max response in experiment [7] was 4.77% and 12.2%.

Consider `O=C(CCNNC(=O)c1ccncc1)NCc1ccccc1`, for which the outcome in experiment [2], in experiment [4] and in experiment [5] was inactive. The Potency result in experiment [8] and in experiment [6] was “inactive” in each case.

For the compound `CCCCNc1c(C(=O)OCC)c(C)nc2c1cnn2CC`, the result in experiment [2], in experiment [3], in experiment [4] and in experiment [5] was inactive. In addition, the Potency result in experiment [8] and in experiment [6] was “inactive” throughout. Besides, the max response in experiment [7] was -2.63% and 24%.

On to `O=C(O)CN(CCOCCOCCN(CC(=O)O)CC(=O)O)CC(=O)O`, for which the compound was classed as inactive in experiment [2], in experiment [3], in experiment [4] and in experiment [5]. The Potency entry in experiment [8] and in experiment [6] was “inactive” each time. The max response in experiment [7] is -5.05% and 25.1%.

Consider `O=C1NCN(c2ccccc2)C12CCN(CCCC(c1ccc(F)cc1)c1ccc(F)cc1)CC2`, for which the call in experiment [2], in experiment [4] and in experiment [5] was inactive. The Potency entry in experiment [8] and in experiment [6] was “inactive” in each case. Also, in experiment [7], the Potency is 10 µM (active).

`CCn1cc(C(=O)O)c(=O)c2cc3c(cc21)OCO3`: the compound was called inactive in experiment [2], in experiment [4] and in experiment [5]. In addition, the Potency result in experiment [6] is “inactive”. Also, in experiment [7], the max response is -6.25% and -3.93%.

Turning to `CCc1c(C)[nH]c2c1C(=O)C(CN1CCOCC1)CC2` (centres undefined), the compound was classed as inactive in experiment [2], in experiment [3], in experiment [4] and in experiment [5]. Moreover, the Potency entry in experiment [8] and in experiment [6] was “inactive” in each case. Further, in experiment [7], the max response was 2.02% and 26.2%.

On to `NC1=NCC2c3ccccc3Cc3ccccc3N12` (centres undefined), for which the compound was called inactive in experiment [2], in experiment [3], in experiment [4] and in experiment [5]. Further, the Potency entry in experiment [8] and in experiment [6] was “inactive” throughout.
